Test results from PubChem BioAssay.
Inconclusive results are not listed. Calls of active or inactive are those of the source. Rule as the data show it: active = percent of DMSO control GFP below about 86%; inactive = the rest, inconclusive results apart.

test: yeast TOR pathway RPL19A-GFP modulators, primary screen, cell-based, S. cerevisiae, multiplex flow cytometry (AID 1862);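 also: lower values mimic rapamycin by blocking the RPL19A rise seen in DMSO cells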; conditions: S. cerevisiae RPL19A-GFP strain, flow cytometry fluorescence, 3 h; at 10 µM; active compounds read low

Percent of DMSO control GFP, inactive:
Cc1ccc2[nH]c3c(c2c1)CN(C)CC3 102%
COc1ccc2[nH]c3c(c2c1)CCn1c-3nc2ccccc2c1=O 101%
CC(=O)O[C@H]1CSC[C@H]1NC(=O)c1ccccc1 101%
CC(=O)Oc1ccc2occ(/C=N/c3cc(=O)[nH]c(=S)[nH]3)c(=O)c2c1 98%
O=C(O)CCSc1nc2ccccc2s1 104%
CCOc1ccc(C(=O)/C=C/c2cc(OC)c(OC)c(OC)c2)cc1 97.1%
COC(=O)c1cc(OC)c(OC)c(OC)c1[N+](=O)[O-] 103%
COC(=O)c1[nH]c2ccccc2c1NC(=O)CN1CCN(C/C=C/c2ccccc2)CC1 108%
Cc1ncc([N+](=O)[O-])n1CC(C)O (centres undefined) 101%
Clc1ccccc1CN1CCc2sccc2C1 100%
CC[C@]1(O)C[C@@H]2CN(CCc3c([nH]c4ccccc34)[C@@](C(=O)OC)(c3cc4c(cc3OC)N(C)[C@H]3[C@@](O)(C(=O)OC)[C@H](OC(C)=O)[C@]5(CC)C=CCN6CC[C@]43[C@@H]65)C2)C1 102%
O=C(CCCN1CC=C(n2c(=O)[nH]c3ccccc32)CC1)c1ccc(F)cc1 98.1%
CCOc1cccc(N2C(=O)CC(N(CCc3ccc(OC)c(OC)c3)C(=O)CC)C2=O)c1 (centres undefined) 101%
COC(=O)C1=C(C)NC(C)=C(C(=O)OC)C1c1ccccc1[N+](=O)[O-] 102%
CC(COc1ccccc1)NC(C)C(O)c1ccc(O)cc1 (centres undefined) 104%
COc1ccc2oc(=O)c(-c3nc(C)cs3)cc2c1 98%
CC(=O)Oc1cc(C(C)C)c(OCCN(C)C)cc1C 103%
O=C(NNC(=O)c1cccs1)c1ccco1 104%
CC(C)Oc1ccc(C(CC(=O)O)c2ccc(F)cc2)cc1 (centres undefined) 102%
Cc1ccccc1-c1coc2cc(O)ccc2c1=O 98.5%
CCN(CC)CCOC(=O)C1(C2CCCCC2)CCCCC1 110%
NC(=O)OCC(COC(N)=O)c1ccccc1 104%
CC(C)[N+]1(C)[C@@H]2CC[C@H]1CC(OC(=O)C(CO)c1ccccc1)C2 (some centres undefined) 101%
Cc1ccccc1OCCSc1nc2ncnc(N)c2[nH]1 97.3%
CC(=O)NCCCCCCNC(C)=O 106%
CCN(Cc1ccncc1)Cc1nc(Cc2ccccc2Cl)no1 95.8%
CCOC(=O)NN1C(=O)c2ccccc2NC1c1ccc(OC)c(OC)c1 (centres undefined) 95.1%
COc1ccc2c(c1)c(CC(=O)O)c(C)n2C(=O)c1ccc(Cl)cc1 105%
CC1=CC2(O)OCCN(CCO)C2=CC1=O (centres undefined) 103%
Cc1ccccc1C(OCCN(C)C)c1ccccc1 (centres undefined) 101%
COC1(C)CC2C(CC1OC(=O)c1cc([N+](=O)[O-])cc([N+](=O)[O-])c1)C2(C)C (centres undefined) 104%
O=C1OC(c2ccc(O)cc2)(c2ccc(O)cc2)c2ccccc21 97.1%
Cn1c(=O)c2c(ncn2CC(O)CO)n(C)c1=O (centres undefined) 100%
Cc1cnc(C(=O)N2CCCC(C(=O)c3ccc(Cl)cc3C)C2)cn1 (centres undefined) 104%
CN(C)C(=O)C12CCC(C)(c3nc4ccccc4nc31)C2(C)C (centres undefined) 104%
CCOC(=O)c1ccc(N2C(=O)C(CC(N)=O)N(CCc3ccc(OC)c(OC)c3)C2=S)cc1 (centres undefined) 96.9%
Cc1cnc(C(=O)NCCc2ccc(S(=O)(=O)NC(=O)NC3CCCCC3)cc2)cn1 93.9%
COc1cccc2c1C(=O)O/C2=C/c1ccc2c(c1)OCO2 95.2%
COc1ccc(C2N3CC4(C)CN2CC(C)(C3)C4)cc1OC (centres undefined) 103%
